Screening data (PubChem)
MEKK2 WT-MEK5 – raises or lowers MEK5 binding to wildtype human MEKK2 PB1 domain. 290,000 compounds, 1.1% hits. bead flow cytometry, Alexa488-MEK5 binding to MEKK2 WT; actives lie on both sides. Q9Y2U5. binding response (% of control), % at 10 µM; in the data active means binding response below about 67% or above about 130%
MEKK3 PB1 HTS – modulators (inhibitors or enhancers) of MEK5 binding to human MEKK3 PB1 domain; AID 1529; bead-based flow cytometry, Alexa488-MEK5 binding to MEKK3; actives lie on both sides; 0 = blocked by unlabeled MEK5, 100 = vehicle; 290,000 compounds, 1.4% hits; binding response (% of control), % at 10 µM;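 active means binding response more than 3 SD above or below the average of its plate-row segment, actives on both sides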;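 further: Alexa488 bead fluorescence after subtracting the streptavidin-only scavenger bead signal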
MEKK2mut PB1 HTS – signal of MEK5 binding to mutant human MEKK2 PB1 domain; bead flow cytometry, Alexa488-MEK5 binding to MEKK2 mutant; percent response, % at 10 µM; 290,000 compounds, 0.35% hits; AID 1530; in the data active means percent response above about 24%, passing the limit was not always enough
UBC13 inh – blocks human UBC13 polyubiquitin chain formation | 330,000 compounds, 0.47% hits | TR-FRET | AID 485273 | inhibition, % at 20 µM; in the data active means inhibition above about 45%, passing the limit was not always enough
Target sequence (P61088 whole entry, looked up): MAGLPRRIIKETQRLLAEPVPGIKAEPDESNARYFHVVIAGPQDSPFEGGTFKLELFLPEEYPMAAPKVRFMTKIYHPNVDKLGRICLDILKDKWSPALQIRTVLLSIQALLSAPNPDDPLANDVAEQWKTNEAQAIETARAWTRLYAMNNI
MEKK2wt confirm – raises or lowers MEK5 binding to wildtype human MEKK2, retest. shares compounds with MEKK3 PB1 HTS. bead flow cytometry, Alexa488-MEK5 binding to MEKK2 WT; actives lie on both sides. binding response (% of control), % at 10 µM. 5,900 compounds, 2.4% hits. AID 1892; in the data active means binding response below about 16% or above about 210%; inactive means in between
MEKK2mut confirm – signal of MEK5 binding to mutant human MEKK2, retest. AID 1893. shares compounds with MEKK3 PB1 HTS. bead flow cytometry, Alexa488-MEK5 binding to MEKK2 mutant. 5,900 compounds, 2% hits. percent response, % at 10 µM; in the data active means percent response mostly above about 71%, no sharp cut-off; inactive means mostly below about 38%;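 further: higher means compound restores mutant binding toward wildtype level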
MEKK3 confirm – confirmation of inhibitors of MEK5 binding to human MEKK3; 5,900 compounds, 1.8% hits; bead flow cytometry, Alexa488-MEK5 binding to MEKK3; hits give low values; shares compounds with MEKK3 PB1 HTS; AID 1894; binding response (% of control), % at 10 µM;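 active means binding response below 72% of control, or above a set upper limit, though filed actives all read lower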
Hits are given with their value; – = inactive; · = not tested or not shown; [ ] = remark or other dose. Sampled rows, rich in hits. Any-hit rate of the full collection: about 2.3%.

SMILES | MEKK2 WT-MEK5 | MEKK3 PB1 HTS | MEKK2mut PB1 HTS | UBC13 inh | MEKK2wt confirm | MEKK2mut confirm | MEKK3 confirm
CCCn1nnc2c(=O)oc3ccccc3c21 | – | – | – | – | · | · | ·
CN(C)CCNC(=O)c1sc2nc(-c3ccccc3)cc(C(F)(F)F)c2c1N | 158 | – | – | – | – | – | –
O=c1[nH]c(SCc2ccccc2[N+](=O)[O-])nc2nc[nH]c12 | – | 45[inhibitor] | – | – | – | – | –
CCOC(=O)C(C(=O)OCC)c1cc(Br)c2noc3c2c1C(=O)c1ccccc1-3 | 39[inhibitor] | 64[inhibitor] | – | – | – | – | 68
O=C(CCC1CCCC1)N1CCN(C(=O)COc2ccccc2)CC1 | – | 75[inhibitor] | – | – | – | – | –
O=S(=O)(Nc1nc2ccccc2nc1NCC1CCCO1)c1ccccc1 (configuration not stated) | – | 53[inhibitor] | – | – | – | – | –
Cc1csc(SCc2ccc(C(=O)O)cc2)n1 | – | – | – | – | · | · | ·
COc1ccc(Cl)cc1NS(=O)(=O)N1CCOCC1 | – | – | – | – | · | · | ·
C=CC[C@H]1CC(C)=C[C@H](CC=C)N1 | 203 | – | 195 | – | – | – | –
Cc1ncc([N+](=O)[O-])n1Cc1ccccc1F | – | – | – | – | · | · | ·
Cc1ccc(C2C(C#N)=C(N)Oc3n[nH]c(-c4cccs4)c32)cc1 (configuration not stated) | – | – | – | – | · | · | ·
NS(=O)(=O)c1ccc(NC(=O)COC(=O)c2ncc(Cl)c(Cl)c2Cl)cc1 | · | · | · | – | · | · | ·
COc1cc2nc(Nc3ccc(C)c(C)c3)nc(N)c2cc1OC | 159.0 | – | 28.0 | – | – | – | –
O=C(NCc1ccccc1)c1nnc(CS(=O)(=O)c2ccccc2)o1 | – | – | – | – | · | · | ·
O=C(NNS(=O)(=O)c1ccccc1[N+](=O)[O-])c1cc2ccccc2cc1O | – | – | – | – | · | · | ·
COc1ccc(Nc2nc(-c3ccccc3)nc3ccccc23)cc1 | – | – | – | – | · | · | ·
COc1ccc(C(=O)N2N=C(c3ccccc3)CC2(O)C(F)(F)F)cc1 (configuration not stated) | – | – | – | · | · | · | ·
Cc1ccc2[nH]c3c(c2c1)CN(C)CC3 | – | – | – | – | · | · | ·
COc1ccc(OCC(O)CNCCOc2ccccc2OC)c(C(C)(C)C)c1 (configuration not stated) | 147.0 | – | 25.0 | – | – | – | –
CCOC(=O)c1c(NC(=O)C(=O)N/N=C/c2ccccc2O)sc2c1CCCCC2 | – | 137.0 | – | – | – | – | –
CN(C)C(=O)NCc1ccc(S(N)(=O)=O)cc1 | – | 39[inhibitor] | – | – | – | – | –
Cc1ccccc1NC(=O)C(C)N1C(=O)c2ccccc2C1=O (configuration not stated) | – | – | – | – | · | · | ·
CCN(CC)CCCN(C(=O)c1ccc(OC)cc1)c1nc(-c2ccc(OC)cc2)cs1 | 165 | – | – | – | – | – | –
COC(=O)c1cc(OC)c(OC)cc1NC(=O)Cc1cccs1 | 7.0[inhibitor] | 5.0[inhibitor] | – | – | – | – | –
CCC1SC(CC)C(=O)N(CC(=O)Nc2ccc3c(c2)OCO3)C1=O (configuration not stated) | – | 133 | – | – | – | – | –
SMILES | MEKK2 WT-MEK5 | MEKK3 PB1 HTS | MEKK2mut PB1 HTS | UBC13 inh | MEKK2wt confirm | MEKK2mut confirm | MEKK3 confirm
CCn1c2ccccc2c2cc(CNCc3ccc(OC)cc3OC)ccc21 | 170.0 | – | – | – | – | – | –
N=c1n(CCN2CCOCC2)c2ccccc2n1CC(=O)c1cccc([N+](=O)[O-])c1 | 22[inhibitor] | 12[inhibitor] | – | – | – | – | –
Nc1nonc1C(=O)NCCNCc1ccccc1OCc1ccc(F)cc1 | 153.0 | – | – | – | – | – | –
CC(C)n1cc(CN2CCC(C(=O)Nc3cccc(-c4cccc(Cl)c4)c3)CC2)cn1 | 183.0 | – | 34.0 | – | – | 73.0 | –
CCN(CC(=O)Nc1c(F)cccc1F)C(=O)COc1ccc2c(C)cc(=O)oc2c1 | 44.0[inhibitor] | 41.0[inhibitor] | – | – | – | – | –
CCOC(=O)c1c(NC(=O)c2ccccc2N(C)S(=O)(=O)c2ccccc2)sc2c1CCCC2 | – | – | – | – | · | · | ·
O=C1C=C(O)CC(c2ccc(Cl)c(Cl)c2)C1 (configuration not stated) | – | – | – | – | · | · | ·
COc1ccc(C(C(=O)NCC2CCCO2)N(C(=O)c2snc(C(N)=O)c2N)c2ccc(C)cc2)cc1OC (configuration not stated) | – | – | – | – | · | · | ·
CCOc1ccccc1OCCCC(=O)Nc1cc(S(=O)(=O)N2CCOCC2)ccc1OC | · | · | · | – | · | · | ·
O=C(Oc1ccc(-n2cnnn2)cc1)c1ccccc1 | – | – | – | – | · | · | ·
Cc1cc(NC(=S)N(CCN2CCCCC2)Cc2ccco2)ccc1Cl | – | – | – | – | · | · | ·
O=C(NNC(=O)c1cccs1)c1ccc2ccccc2c1 | – | – | – | – | · | · | ·
COc1ccc(-c2nnc(SCc3nnc(-c4cccs4)o3)n2CC2CCCO2)cc1 (configuration not stated) | – | 49[inhibitor] | – | – | – | – | –
Cc1ccnn1CCC(=O)O | – | 129 | – | – | – | – | –
COC(=O)CCC(=O)OC1(C)C(=O)C=C2C=C(C3CC3)N(CCN3CCOCC3)C=C2C1=O (configuration not stated) | 143 | – | – | – | – | – | –
Cc1ccnn1CCSCC(=O)O | – | – | – | – | · | · | ·
Cc1cc(NC(=O)CN2C(=O)NC3(CCCCC3)C2=O)no1 | – | 135 | – | – | – | – | –
COC(=O)CCC(=O)OC1(C)C(=O)C=C2C=C(C3CC3)N(CCc3c[nH]c4ccccc34)C=C2C1=O (configuration not stated) | 0.0[inhibitor] | 0.0[inhibitor] | – | – | – | – | –
Cc1ccc(S(=O)(=O)c2cc(OC(=O)c3ccco3)ccc2OC(=O)c2ccco2)cc1 | – | 128 | – | – | – | – | –
O=C(NCCCN1CCOCC1)C(=O)N/N=C/c1cccc2ccccc12 | – | – | – | – | · | · | ·
